Among the data in PubChem BioAssay AID504329 (Southern Research Specialized Biocontainment Screening …, 2011) are inhibition values, retold here.

Screen size: about 340,000 compounds; about 1,000 (0.29%) were called active. Cut-off read from the data, not from the text of the source: inconclusive = inhibition above about 27% without an active follow-up result; inactive = below that. A selection follows. Entries with a potency or affinity are not part of this list.

This experiment can be described thus: NS1A inhibition, H1N1 influenza, cell based functional assay (AID 504329). To be noted: percent inhibition, at 12.5 µM, active compounds read high.
Regarding `Cc1cccc(C)c1NC(=S)N(CCN(C)C)C(C)c1ccccn1` (stereo not drawn), the inhibition is 10.7% (inactive).
To `Cc1ccc(C)c(NC(=S)N(CCN(C)C)C(C)c2ccccn2)c1` (stereo not drawn) belongs 4.89% (inactive).
As for `Cc1cc(=O)[nH]c(SCC(=O)Nc2ccc(C)c(S(=O)(=O)N3CCCCC3)c2)n1`, the inhibition was 14% (inactive).
The result for `O=C(CNC(=O)c1ccco1)Nc1ccc2c(c1)OCCO2` reads 5.25% (inactive); that for `COc1ccc(/C=C/C(=O)NC(=S)NNC(=O)c2c(-c3ccccc3)noc2C)cc1`, -5.37% (inactive); that for `Cc1[nH]c(=S)[nH]c(=O)c1CCOc1ccccc1`, 21.1% (inactive).
As to `O=S(=O)(c1ccc(NC(=S)N/N=C/c2ccc(O)c(O)c2)cc1)N1CCOCC1`, the inhibition is 7.64% (inactive).
The result for `O=C(N/N=C/c1cc(Cl)cc([N+](=O)[O-])c1O)c1cccc(S(=O)(=O)N2CCOCC2)c1` reads 13% (inactive); that for `O=S(=O)(c1ccc(NC(=S)Nc2ccccc2)cc1)N1CCOCC1`, 1.71% (inactive); that for `NNC(=S)Nc1ccc(S(=O)(=O)N2CCOCC2)cc1`, -2.99% (inactive).
To `Cc1sc2ncnc(OCC(=O)NC(C)C(C)C)c2c1C` (stereo not drawn) belongs 11.9% (inactive).
Consider `N/C(=N\[N+](=O)[O-])N1CCN(C(=O)OC2CCCC2)CC1`, for which the inhibition was 0.06% (inactive).
In the case of `CCN(CC(=O)Nc1c(F)cccc1F)C(=O)CCNC(=O)c1ccc([N+](=O)[O-])cc1`, the inhibition was -2.66% (inactive).
The result for `O=C(O)c1cccc(-c2ccccc2)c1O` reads -26.6% (inactive); that for `Cc1ccc2oc(-c3ccccc3C(=O)O)cc(=O)c2c1`, 1.72% (inactive).
The result for `CN1CCN(C(=O)Nc2ccc([N+](=O)[O-])cc2)CC1` reads 15.5% (inactive); that for `O=C(Cn1[nH]c(=O)c2ccccc2c1=O)OCC(=O)c1ccc(Br)cc1`, 5.91% (inactive).
The result for `O=C1CN(CC(=O)N2CCCCC2)c2ccccc2O1` reads 16% (inactive); that for `O=C(CN1CCOc2ccccc21)NCc1ccco1`, -0.84% (inactive); that for `COc1ccc(C(=O)COC(=O)C2CC3CCCC(C2)C3=O)cc1Br` (stereo not drawn), -3.01% (inactive).
For the molecule `O=C(CN1C(=O)c2ccccc2C1=O)OCC(=O)c1ccccc1`, the inhibition was -5.68% (inactive).
In the case of `COc1ccc(C(=O)COC(=O)Cn2nnc3ccccc32)cc1Br`, the inhibition was 18.7% (inactive).
The result for `CCC1Oc2ccccc2N(CC(=O)NCc2ccco2)C1=O` (stereo not drawn) reads -8.15% (inactive); that for `O=C(CN1C(=O)C2C3C=CC(C3)C2C1=O)OCC(=O)c1ccc(Br)cc1` (stereo not drawn), 4.57% (inactive); that for `Cc1c(C)c2ccc(OCC(=O)N3CCN(c4ccccc4)CC3)cc2oc1=O`, 4.8% (inactive).
On to `COc1cc(C2NC(=O)NC(c3ccccc3)=C2C(C)=O)cc(Cl)c1OCC(=O)O` (stereo not drawn), for which the inhibition is -2.44% (inactive).
The result for `CC[C@@]1(C(=O)OC)N[C@H](CN(C)S(=O)(=O)c2ccc(OC)cc2)[C@@H]2C(=O)N(C)C(=O)[C@@H]21` reads -26.2% (inactive); that for `Cc1ccc(S(=O)(=O)NCC(=O)OCC(=O)NCc2ccco2)cc1`, -3.09% (inactive); that for `O=C(Nc1cccc(Cl)c1)c1cnccn1`, -1.59% (inactive).
For the molecule `Cc1cccc(NC(=S)N/N=C/c2cccc(O)c2)c1C`, the inhibition is -3.84% (inactive).
To `C/C(=N\NC(=S)Nc1ccccc1C)c1ccc(O)cc1` belongs 10.4% (inactive); to `O=C(CCC(=O)Nc1ccc(F)cc1)N/N=C/c1ccc(O)cc1O`, 9.41% (inactive).
The result for `Fc1ccc(NC(=S)N/N=C/c2ccc(F)c(F)c2)cc1` reads 0.18% (inactive).
To `O=C(CCC(=O)Nc1ccc(F)cc1)N/N=C/c1ccccc1O` belongs -5.76% (inactive); to `Fc1ccc(NC(=S)NN=Cc2ccccc2Cl)cc1`, -9.24% (inactive); to `Cc1ccc(S(=O)(=O)NCc2ccccc2)cc1C(=O)N1CCN(S(=O)(=O)c2ccccc2)CC1`, -12.2% (inactive).
For the molecule `COC(=O)C1SCCN1S(=O)(=O)c1ccc(Cl)cc1` (stereo not drawn), the inhibition is -20.7% (inactive).
To `CN(C)c1nc(OCC(=O)NC(C)(C)C)nc(N(C)C)n1` belongs -0.43% (inactive); to `O=C(c1ccc(Br)c(S(=O)(=O)N2CCOCC2)c1)N1CCN(C/C=C/c2ccccc2)CC1`, -13% (inactive); to `CC1(c2ccc3c(c2)OCCO3)NC(=O)N(CC(=O)Nc2ccccc2SCC#N)C1=O` (stereo not drawn), -12.2% (inactive).
To `O=S(=O)(O)c1cc(O)ccc1O` belongs 1.1% (inactive); to `Oc1ccc(N=Nc2ccc3c(c2)OCCO3)c(O)c1`, 12.8% (inactive).
The result for `O=S(=O)(c1cc(O)ccc1O)c1cccc2c(S(=O)(=O)c3cc(O)ccc3O)cccc12` reads 12.4% (inactive).
For the molecule `Oc1ccc(N=Nc2ccc(Br)cc2)c(O)c1`, the inhibition is -16.2% (inactive).
The result for `CC(OC(=O)c1ncc(Cl)c(Cl)c1Cl)C(=O)NC1CCCCC1C` (stereo not drawn) reads -15.4% (inactive); that for `CN1C=C/C(=C\c2cc[n+](C)c3ccccc23)c2ccccc21`, 1.31% (inactive); that for `COc1ccc(/C=C/c2ccc3ccccc3[n+]2C)cc1OC`, -10.2% (inactive).
On to `CC(C)CCC(C)NC(=O)Cc1ccc(S(=O)(=O)N2CCOCC2)s1` (stereo not drawn), for which the inhibition is -3.75% (inactive).
The result for `O=C(Nc1nc(-c2ccccc2)cs1)c1ccco1` reads 1.53% (inactive).
The result for `O=C(Nc1nc(-c2ccccn2)cs1)c1cccc(-n2cnnn2)c1` reads -28.6% (inactive); that for `CC(=O)Nc1ccc(C(=O)Nc2nc(-c3cccnc3)cs2)cc1`, 4.3% (inactive); that for `O=C(Nc1nc(-c2ccccn2)cs1)c1ccc(Cl)s1`, 12.2% (inactive).
The result for `C/C(=N\NC(=O)C1COc2ccccc2O1)c1cccs1` (stereo not drawn) reads -4.26% (inactive); that for `O=C(Nc1nc(-c2ccccn2)cs1)c1ccc2c(c1)OCCO2`, 4.21% (inactive); that for `C/C(=N\NC(=O)C1COc2ccccc2O1)c1ccc(C)o1` (stereo not drawn), 7.81% (inactive).
Take `O=C(Nc1nc(-c2ccncc2)cs1)c1ccco1`: the inhibition was 21.8% (inactive).
As to `O=C(Nc1nc2c(F)cccc2s1)C1CC1`, the inhibition is -11.6% (inactive).
To `O=C(CN1CCCCC1)Nc1ccc(F)c(Cl)c1` belongs 6.14% (inactive); to `CC(=O)N1N=C(c2ccc(C)cc2)CC1c1ccc2c(c1)OCO2` (stereo not drawn), -19.2% (inactive).
The result for `Cc1n[nH]c(C)c1CCN(C)Cc1cn(C)nc1-c1ccccc1F` reads -2.31% (inactive).
The result for `CCOC(=O)C(CC)n1cnc2c(nnn2-c2ccccc2)c1=O` (stereo not drawn) reads 4.43% (inactive); that for `CC(C)C[C@@H](CNCC(=O)[C@H](Cc1ccccc1)NC(=O)c1[nH]cnc1C(=O)N[C@@H](C)CN)NC(=O)c1nc[nH]c1C(=O)N[C@@H](C)C(=O)O`, -9.76% (inactive).
For the molecule `O=C(NCc1cccs1)Nc1cc(Cl)ccc1Cl`, the inhibition is -3.84% (inactive).
For the molecule `Cc1csc(NC(=O)C2CC(=O)N(c3ccc4c(c3)OCCO4)C2)n1` (stereo not drawn), the inhibition is -10.8% (inactive).
The result for `Cc1csc(NC(=O)c2nc3nccc(C)n3n2)n1` reads 11.3% (inactive); that for `COc1ccc(-c2csc(NC(=O)C3CC(=O)N(c4ccc5c(c4)OCCO5)C3)n2)cc1` (stereo not drawn), -0.66% (inactive); that for `O=C(Nc1nc(-c2ccccc2)cs1)C1COc2ccccc2O1` (stereo not drawn), 3.59% (inactive).
The result for `CC(NC(=O)c1ccco1)C(=O)Nc1nccs1` (stereo not drawn) reads -3.4% (inactive); that for `C[C@H](NC(=O)c1ccco1)C(=O)Nc1nc(-c2ccccn2)cs1`, 21.6% (inactive).
The result for `Cc1ccnc2nc(C(=O)Nc3nc4ccccc4s3)nn12` reads -12.1% (inactive); that for `Cc1csc(NC(=O)C2COc3ccccc3O2)n1` (stereo not drawn), 3.59% (inactive).
Take `Cc1ccc(NCC(=O)N/N=C/c2ccncc2)cc1`: the inhibition was -3.31% (inactive).
Take `COc1ccc(Cc2noc(CN(C)CC(O)c3ccccc3)n2)cc1OC` (stereo not drawn): the inhibition was -6.23% (inactive).
To `CC(C)Cc1nnc(NC(=O)c2ccncc2)s1` belongs 7% (inactive).
To `C[C@H](CO)N1C[C@H](C)[C@@H](CN(C)S(=O)(=O)c2cccs2)Oc2ccc(NC(=O)Cc3ccccc3)cc2C1=O` belongs -1.59% (inactive); to `O=C(CN1C(=O)NC2(CCOc3ccccc32)C1=O)Nc1cccc(Cl)c1` (stereo not drawn), 3.28% (inactive).
Consider `CC(=O)CC(=O)Nc1ccn(-c2ccccc2)n1`, for which the inhibition is 10.6% (inactive).
To `O=C(CNC(=O)c1ccco1)NCC(=O)OCC(=O)c1ccc(Cl)c([N+](=O)[O-])c1` belongs 6.1% (inactive); to `O=C1OC(c2ccc(F)cc2)=N/C1=C\C=C/c1ccccc1`, -22.8% (inactive).
The result for `CC(C)(C)NC(=S)NC(=O)C12CCC3CC(CC(C3)C1)C2` reads 0.27% (inactive).
The result for `CCOc1ncccc1C(=O)Nc1ccccc1N1CCOCC1` reads -4.05% (inactive); that for `CC(Oc1ccccc1)C(=O)Nc1nc(-c2ccccn2)cs1` (stereo not drawn), 16.9% (inactive); that for `Cc1cccc(C(=O)NC(C(=O)Nc2nc(-c3ccccn3)cs2)C(C)C)c1` (stereo not drawn), 15.6% (inactive).
Regarding `Cc1ccc(C(=O)Nc2nc(-c3ccccn3)cs2)s1`, the inhibition was 18.4% (inactive).
To `Cc1csc(NC(=O)c2cccn2C)n1` belongs -0.43% (inactive).
To `COc1ccc(NC(=O)CSCc2cc(=O)n3nc(C4CC4)sc3n2)cc1` belongs 2.59% (inactive); to `CCCCOc1c(Cl)cc(CNC(C)(C)CO)cc1OCC`, -2.92% (inactive).
The result for `Cc1ccc(-c2nn(C)c(=O)c3ccccc23)cc1S(=O)(=O)NCCN1CCOCC1` reads -10.6% (inactive).
In the case of `O=C1C2CCCN2C(c2ccc(F)c(F)c2)N1c1cccc(Cl)c1` (stereo not drawn), the inhibition is -6.3% (inactive).
The result for `Cc1cc(OCc2cn3cccnc3n2)ccc1Cl` reads 6.77% (inactive).
The result for `CCOc1ccc2[nH]c(=O)c(CN(Cc3ccccc3OC)C(=O)c3ccccc3)cc2c1` reads 21.1% (inactive); that for `CCOc1ccc(S(=O)(=O)N2CCC(C(=O)OCc3cccc(OC)c3OC)CC2)cc1`, -13.5% (inactive).
To `COc1ccc(C)cc1N=Nc1ccc(O)c2ncccc12` belongs 6.77% (inactive); to `COc1ccc(N=Nc2ccc(O)c3ncccc23)cc1`, 2.93% (inactive); to `Cc1ccc(C)c(N=Nc2ccc(O)c3ncccc23)c1`, 5.69% (inactive).
For `Cc1cccc(N=Nc2ccc(O)c3ncccc23)c1`, the inhibition is 0.95% (inactive).
The result for `CCS(=O)(=O)c1ccc(OC)c(N=Nc2ccc(O)c3ncccc23)c1` reads 9.35% (inactive); that for `COc1cccc(N=Nc2ccc(O)c3ncccc23)c1`, -0.21% (inactive).
